This passage reports max response, negative = inhibition results from PubChem BioAssay AID652054 (National Center for Advancing Translational Sciences (NCATS), 2013).

Molecules are shown by their SMILES. In all, about 360,000 compounds went through this assay and about 9,100 (2.5%) were called active. Not shown: some 4% with an inconclusive outcome. This is one part of a sample in which actives are shown more often than they occur. Unmarked numbers belong to inactive results. Rule as the data show it: active = max response below about -50%; inconclusive = no clear call, values can overlap the other calls; inactive = above that.
% is scaled to controls: 0 for no effect and ±100 for the full control effect.

Sequence of D(3) dopamine receptor (Homo sapiens) (P35462 whole entry, looked up): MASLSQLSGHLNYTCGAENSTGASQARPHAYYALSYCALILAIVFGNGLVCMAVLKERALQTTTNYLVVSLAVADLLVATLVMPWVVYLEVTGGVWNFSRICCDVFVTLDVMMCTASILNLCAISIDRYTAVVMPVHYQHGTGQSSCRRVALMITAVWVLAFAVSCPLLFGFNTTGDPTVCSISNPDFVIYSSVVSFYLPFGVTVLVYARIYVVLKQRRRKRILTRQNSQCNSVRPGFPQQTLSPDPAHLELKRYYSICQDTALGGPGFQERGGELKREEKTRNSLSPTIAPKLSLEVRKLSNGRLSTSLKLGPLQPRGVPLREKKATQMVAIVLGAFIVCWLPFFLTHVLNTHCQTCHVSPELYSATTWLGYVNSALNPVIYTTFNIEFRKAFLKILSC

The target of the experiment is D(3) dopamine receptor (Homo sapiens) (UniProt P35462). In words: qHTS of D3 Dopamine Receptor Antagonist: qHTS. As to conditions: D3R cells, DiscoveRx beta-arrestin luminescence, antagonist mode; hits give low values. From the text:
D3 DARs represent a very important target for the treatment of several neuropsychiatric disorders. Indeed, one of the most promising therapeutic applications for the D3 DAR is in the area of addiction and related disorders. […] These findings have been observed with a number of addictive substances including cocaine, amphetamine, nicotine, and alcohol. […] Antagonism of the D3 DAR may also be therapeutic in the treatment of schizophrenia or psychosis. […] Since the D3 DAR is expressed in areas of the CNS associated with the control of mood and emotion, it has been hypothesized that selective antagonism of the D3 DAR may be effective in treating psychosis without inducing the motor side effects typically seen with D2 DAR antagonists.
This part of the project aims to discover novel antagonist.
NIH Chemical Genomics Center [NCGC]
NIH Molecular Libraries Probe Centers Network [MLPCN]
Assay Submitter (PI): David Sibley, NINDS
Freshly passaged cells are plated in 1536 well white, solid bottom plates at a density of 1500 cells/well in 3microl of complete media. After an overnight incubation at 37 degrees C in 5% CO2, cells are loaded with 23nl of test compound from the compound library (as well as dopamine controls) using a 1536 pintool and incubated at 37 degrees C for 90 minutes. Two microliters of DiscoveRx reagent is then added to all cells, and they are incubated for an additional 30 - 60 minutes at room temperature. Following incubation, luminescence is measured on a ViewLux CCD-based luminometer reader using a 20 sec exposure time.
For the molecule `O=C(CSC(=S)N1CCOCC1)c1ccccc1`, the max response, negative = inhibition is -4.48%.

For `COc1ccc(C(CNC(=O)c2cccnc2SC)N2CCOCC2)cc1` (stereo not given), the max response, negative = inhibition was -18.5%.

Regarding `Cc1ccc(CN2CCN(c3ccccc3Cl)CC2)o1`, the max response, negative = inhibition is -75.6% (active).

On to `Cc1cccc(CN2CCN(Cc3cnn(-c4ccccc4F)c3)CC2CCO)n1` (stereo not given), for which the max response, negative = inhibition is -69% (active).

Take `CCOc1ccc(CNC(=O)CCC(=O)N2CCSc3ccccc32)cc1`: the max response, negative = inhibition was 10.8%.

For the molecule `N#Cc1cccc(NC(=O)c2cc(C3CCCCN3C(=O)CCc3ccccc3)on2)c1` (stereo not given), the max response, negative = inhibition is -8.91%.

For `CC(=O)Oc1ccc(Cn2c(C)c(C(=O)NCc3ccc(C#N)cc3)sc2=O)cc1`, the max response, negative = inhibition is -1.7%.

Consider `COc1cccc(CN2CCC(C(=O)NC(c3ccc4c(c3)OCO4)c3ccccn3)CC2)c1` (stereo not given), for which the max response, negative = inhibition was -21.6%.

On to `O=C(NNC(=O)c1ccccc1O)c1ccccc1O`, for which the max response, negative = inhibition is 5.67%.

Turning to `COc1ccc(C(C(=O)NCc2ccccc2)n2c(=O)c(-c3ccccc3)nc3ccccc32)cc1` (stereo not given), the max response, negative = inhibition is -3.74%.

On to `Cc1cc(Cl)ccc1-c1nc(NCCN(C)C)nc2ccsc12`, for which the max response, negative = inhibition is -28.3%.

Turning to `Cc1ccc(S(=O)(=O)N2CCOCC2)cc1NC(=O)c1ccncc1`, the max response, negative = inhibition was -9.56%.

For `C=CCN1CCN(c2ccncc2S(=O)(=O)N2CCN(C)CC2)CC1`, the max response, negative = inhibition was 26.6%.

In the case of `O=[N+]([O-])c1ccc(N2CCSCC2)cc1O`, the max response, negative = inhibition was -6.65%.

As for `Cc1ccc(CNCc2ccc3c(c2)OCO3)c(C)c1`, the max response, negative = inhibition is -3.23%.

`O=C(NC1CCCC1)C1c2ccccc2OCC(=O)N1Cc1ccccc1` (stereo not given): the max response, negative = inhibition was 4.78%.

In the case of `CCNC(=O)C1(C)CCCN(C(=O)c2ccc3ccccc3n2)C1` (stereo not given), the max response, negative = inhibition is 0%.

With `O=C(NCc1ccc2c(c1)OCO2)c1sccc1Br`, the max response, negative = inhibition is 10.4%.

Turning to `COc1ccc(-c2cc(C(F)(F)F)nc(S(C)(=O)=O)n2)cc1OC`, the max response, negative = inhibition was -72.7% (active).

As to `CC1(C(=O)NS(=O)(=O)c2ccccc2)CCN1C(=O)C1CCCCC1` (stereo not given), the max response, negative = inhibition was -29.5%.

Turning to `O=C1NC[C@H](CCCCN2C[C@H](Cc3ccc(O)cc3)N(CCc3ccccc3)C(=O)C2=O)N(CCc2ccccc2)C1=O`, the max response, negative = inhibition is 4.98%.

Turning to `Cc1ccc2[nH]c(=O)c(CN3CCCCC3)c(-c3ccccc3)c2c1`, the max response, negative = inhibition was 16.1%.

On to `COc1ccc(S(=O)(=O)N2CCCC2)c(C)c1C`, for which the max response, negative = inhibition was -3.98%.

Consider `CCCCNC(=O)C[C@@H]1C[C@@]2(C(=O)OCC)CCC=C2N(Cc2cccc3ccccc23)C1=O`, for which the max response, negative = inhibition is 0%.

For the molecule `Cc1cc(=O)oc2cc(NC(=O)C(C)Oc3ccccc3)ccc12` (stereo not given), the max response, negative = inhibition was 18.8%.

On to `Cc1cc(=O)oc(C)c1C(=O)NCc1ccc(F)cc1`, for which the max response, negative = inhibition was -14.8%.

`Cc1sc2ccccc2c1CNC[C@H]1O[C@@H](n2ccc(=O)[nH]c2=O)[C@H](O)[C@@H]1O`: the max response, negative = inhibition was 23.7%.

As to `CCCCN(C=O)c1c(CC)nc2c(OCc3ccccc3C(=O)OC)cccn12`, the max response, negative = inhibition is -3.94%.

Consider `COC(=O)c1ccc2nc(-c3ccc(F)cc3)c(Cc3ccc(C)cc3)n2c1`, for which the max response, negative = inhibition is 19.7%.

In the case of `Oc1ccc2ccccc2c1N=Nc1nccs1`, the max response, negative = inhibition is -67.4% (active).

Take `CC(NC(=O)c1cccc(S(=O)(=O)N2CCc3ccccc3C2)c1)c1ccco1` (stereo not given): the max response, negative = inhibition is 4.52%.

Take `COc1ccc(NC2CCCN(C(=O)c3ccccc3-c3ncc[nH]3)C2)cc1` (stereo not given): the max response, negative = inhibition was -2.79%.

`O=S1(=O)CC(N2CCSCC2)CN1Cc1cn(Cc2cccc(Cl)c2)nn1` (stereo not given): the max response, negative = inhibition is 26.4%.

With `C[C@H]1CN([C@@H](C)CO)C(=O)CCCn2cc(nn2)CO[C@@H]1CN(C)S(=O)(=O)c1ccccc1C#N`, the max response, negative = inhibition was -12.5%.

`Cc1ccc(C)c(OCC(=O)NNC(=O)C2CCC2)c1`: the max response, negative = inhibition was 1.58%.

Turning to `Cc1ccc(NS(=O)(=O)c2ccc(N/N=C/c3ccccc3OCC(=O)O)c([N+](=O)[O-])c2)c(C)c1`, the max response, negative = inhibition was -17%.

Turning to `Cc1ccc(S(=O)(=O)N2CCC(=O)N([C@H](COCc3ccccc3)C(C)C)CC2)cc1`, the max response, negative = inhibition was 8.56%.

Turning to `Oc1ccccc1CN1CCN(C(c2ccccc2)c2ccccc2)CC1`, the max response, negative = inhibition was -76.9% (active).

Consider `CCOP(=O)(OCC)C(Cc1ccccc1)N=C(c1ccccc1)c1ccccc1` (stereo not given), for which the max response, negative = inhibition was -6.96%.

With `Oc1ccc(Br)cc1/C=N/Nc1ccccn1`, the max response, negative = inhibition is -57.7% (active).

With `CNC(=S)Nc1ccc([N+](=O)[O-])cc1`, the max response, negative = inhibition was -17.8%.

Consider `O=C(Nc1ccc(CSc2ccccc2)cc1)c1ccc(CN2CCOCC2)cc1`, for which the max response, negative = inhibition is 2.28%.

Consider `COc1ccc(CNC(=O)c2c(C)cc(=O)oc2C)cc1OC`, for which the max response, negative = inhibition is 2.8%.

With `CCOC(=O)C1CCCCN1Cc1ccc(OC)c(OC)c1OC` (stereo not given), the max response, negative = inhibition is -50.5% (active).

With `CN(C)CCOC(=O)C(c1ccccc1)C1(O)CCCC1` (stereo not given), the max response, negative = inhibition is -12.5%.

In the case of `CC(=O)c1cccc(-c2cnc3c(NC=O)cc(-c4cccc(C(=O)N(C)C)c4)cn23)c1`, the max response, negative = inhibition is 39.2%.

Turning to `COc1ccc(-c2cc(NC=O)c3ncc(-c4ccccc4)n3c2)cc1OC`, the max response, negative = inhibition was -15.4%.

As to `O[C@@H]1C[C@H](c2ccccc2)N(Cc2cccs2)C[C@H]1n1cc(C2CC2)nn1`, the max response, negative = inhibition is 2.45%.

With `Cc1ccccc1-c1ccc2c(c1)O[C@@H](CN(C)Cc1ccc(C(=O)O)cc1)[C@@H](C)CN([C@H](C)CO)S2(=O)=O`, the max response, negative = inhibition was 17.1%.

Turning to `COCC(=O)N(C)C[C@H]1Oc2cc(Br)ccc2S(=O)(=O)N([C@H](C)CO)C[C@H]1C`, the max response, negative = inhibition is 15.2%.

`C[C@@H]1CN([C@@H](C)CO)C(=O)CCCn2nncc2CO[C@H]1CN(C)Cc1ccc(C(F)(F)F)cc1`: the max response, negative = inhibition was 20.1%.

As to `COCCCNCC(=O)Nc1sc(C)c(C)c1C(=O)OC`, the max response, negative = inhibition is -52.8% (active).

For `O=C(NCc1nnc(SCC(=O)N2CCCCCC2)o1)c1ccc(F)cc1`, the max response, negative = inhibition was -15.6%.

Regarding `COc1ccc(/C=C(/NC(=O)c2ccc(C)cc2)c2nc3ccccc3[nH]2)cc1OC`, the max response, negative = inhibition is -65.3% (active).

With `CN(O)C(=S)c1ccccc1`, the max response, negative = inhibition was -113% (active).
